Measurements taken from PubChem BioAssay (NCATS).
Records with an inconclusive call do not appear. Entries that show only a call come without a potency. Activity calls are given as the source filed them. The call rests on the fitted dose curve; in most records, active means well fitted curve in the direction sought with a large enough effect; inconclusive means small, poorly fitted or top-dose-only effect, or another doubt; inactive means no such curve, though single readings can be large; an effect the other way counts as inactive or inconclusive.

Columns and labels:
[1] = target: Arylsulfatase A (Homo sapiens) (UniProt P15289); assay: qHTS screen for enhancers of Arylsulfatase A (ASA1): LOPAC Validation Assay (AID 720538); settings: ASA enzyme activity, LOPAC qHTS enhancer assay; series mostly up to 57.5 µM; further: potency means the concentration at half of the fitted maximal effect
Chain of Arylsulfatase A (Homo sapiens) (P15289 whole entry, looked up): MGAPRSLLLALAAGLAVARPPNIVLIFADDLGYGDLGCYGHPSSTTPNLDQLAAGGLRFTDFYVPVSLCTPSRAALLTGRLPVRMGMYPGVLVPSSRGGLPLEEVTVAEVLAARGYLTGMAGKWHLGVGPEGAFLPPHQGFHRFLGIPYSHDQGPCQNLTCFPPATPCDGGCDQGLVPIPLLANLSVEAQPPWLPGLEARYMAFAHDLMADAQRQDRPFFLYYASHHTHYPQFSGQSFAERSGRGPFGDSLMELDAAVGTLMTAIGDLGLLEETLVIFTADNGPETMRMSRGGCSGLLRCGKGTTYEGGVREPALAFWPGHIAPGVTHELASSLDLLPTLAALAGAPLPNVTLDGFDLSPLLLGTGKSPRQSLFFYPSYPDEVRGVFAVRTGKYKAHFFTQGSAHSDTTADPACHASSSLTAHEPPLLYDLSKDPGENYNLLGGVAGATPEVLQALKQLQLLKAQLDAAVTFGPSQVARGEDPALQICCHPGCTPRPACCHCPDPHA
Summary of the method: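 SV40-transformed skin fibroblasts from an MLD patient (ASA-I179S) were treated with compounds for 48h at 37 degree C, then lysed with 0.5mM pNCS final substrate for 14h at room temperature; NaOH stop, fluorescence read (Ex=525 nm; Em=598 nm).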

[2] = qHTS for compounds that reverse cellular toxicity of Amyloid beta (A-beta) peptide in yeast: LOPAC Validation Assay (AID 720559); settings: yeast expressing A-beta; series mostly up to 46.1 µM
Summary of the method: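 Yeast cells expressing toxic A-beta were combined with pinned compounds in growth medium and incubated 48 hr at 30 C. Growth was read as absorbance at 600 nm and normalized to DMSO and to an equimolar FeCl3/clioquinol positive control.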

[3] = qHTS for Activators of Parkin Expression: LOPAC Validation Assay (NLuc Reporter) (AID 720572; further: potency means the concentration at half of the fitted maximal effect); settings: Parkin promoter NanoLuc reporter cells, luminescence; series mostly up to 46.1 µM
Summary of the method: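 Cells harboring the Parkin-promoter coincidence reporter were treated for 24 h at seven concentrations. NLuc output was measured sequentially after the FLuc channel and scaled between DMSO and positive control values.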

[4] = qHTS for Activators of Parkin Expression: LOPAC Validation Assay (FLuc Reporter) (AID 720573; further: potency means the concentration at half of the fitted maximal effect); settings: Cell line, PRKN promoter firefly luciferase reporter; series mostly up to 46.1 µM
Summary of the method: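 Neuronal cell line stably carrying FLuc/NLuc coincidence reporter under Parkin promoter; cells plated 24 h, then compounds added in 7-point dose response for 24 h at 37 C. FLuc luminescence read; normalized to DMSO and positive control (100%).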

Compound | Potency [1] | outcome [2] | Potency [3] | Potency [4]
Cc1nc(N=Nc2ccc(S(=O)(=O)O)cc2S(=O)(=O)O)c(COP(=O)(O)O)c(C=O)c1O | inactive | inactive | inactive | inactive
O=c1[nH]c2ccccc2c2ccccc12 | inactive | inactive | inactive | inactive
O=C(O)C1=CCCN(CCON=C(c2ccccc2)c2ccccc2)C1 | inactive | inactive | inactive | inactive
CC(=O)/C(C)=N/O | inactive | inactive | inactive | inactive
C#CCn1c(=O)c2c(ncn2C)n(C)c1=O | inactive | inactive | inactive | inactive
O=C(O)[C@H]1NCCC[C@H]1C(=O)O | inactive | inactive | inactive | inactive
Cn1cc(C(=O)OCC2CCN(CCNS(C)(=O)=O)CC2)c2ccccc21 | inactive | inactive | inactive | inactive
O=[N+]([O-])c1cccc2c(Br)[nH]nc12 | inactive | inactive | inactive | inactive
CC(C)(CO)Cc1cc(C(C)(C)C)c(O)c(C(C)(C)C)c1 | inactive | inactive | inactive | inactive
CSC(N)=NCCC[C@H](N)C(=O)O | inactive | inactive | inactive | inactive
C[C@@]1(C2CCCC2)Cc2cc(OCC(=O)O)c(Cl)c(Cl)c2C1=O | inactive | inactive | inactive | inactive
N#CC(C#N)=C(N)/C(C#N)=C/c1ccc(O)cc1 | inactive | inactive | inactive | inactive
COc1cc(C(O)CO)ccc1O (configuration not stated) | inactive | inactive | inactive | inactive
COc1cccc(OC)c1OCCNCC1CSc2ccccc2O1 (configuration not stated) | 1.07 µM (active) | inactive | inactive | inactive
O=C(OCCN1CCOCC1)C1(c2ccccc2)CCCCC1 | inactive | inactive | inactive | inactive
O=C(O)/C(=C/c1c(C(=O)O)[nH]c2cc(Cl)cc(Cl)c12)c1ccccc1 | inactive | inactive | inactive | inactive
CC#CCOC(=O)c1c(C)nc2sc3c(c2c1N)CCC(O)C3 (configuration not stated) | inactive | inactive | inactive | inactive
C=CCNc1ncnc2ccc(Br)cc12 | inactive | inactive | inactive | inactive
CNCCc1cnc(CCC(c2ccccc2)c2ccccc2)[nH]1 | inactive | inactive | inactive | inactive
COc1ccc(NC(=O)c2ccc(-c3ccc(-c4noc(C)n4)cc3C)cc2)cc1N1CCN(C)CC1 | inactive | inactive | 20.6 µM (active) | inactive
c1ccc2c(c1)CCC[C@H]2Nc1nc2ccccc2[nH]1 | inactive | inactive | inactive | inactive
CC(/C=C/c1cccc(Oc2ccc(F)cc2)c1)N(O)C(N)=O (configuration not stated) | inactive | inactive | inactive | inactive
CCC1(O)CC2CN(CCc3c([nH]c4ccccc34)[C@@](C(=O)OC)(c3cc4c(cc3OC)N(C=O)C3[C@]45CCN4CC=C[C@@](CC)([C@@H](OC(C)=O)[C@]3(O)C(=O)OC)[C@H]45)C2)C1 (some centres not stated) | inactive | inactive | inactive | inactive
N#Cc1cc2nc(O)c(O)nc2cc1[N+](=O)[O-] | inactive | inactive | inactive | inactive
Nc1ccc(CCNc2ncnc3c2ncn3C2OC(CO)C(O)C2O)cc1 (configuration not stated) | inactive | inactive | inactive | inactive
C=C1C(=O)O[C@@H]2[C@H]3O[C@]3(C)CCC=C(C)CC[C@@H]12 | inactive | inactive | inactive | inactive
CCCCCC(O)CCCC(=O)O (configuration not stated) | inactive | inactive | inactive | inactive

Compound | Potency [1] | outcome [2] | Potency [3] | Potency [4]
O=C(O)/C=C/c1cnc[nH]1 | inactive | inactive | inactive | inactive
CCCCC[C@H](CC(=O)NO)C(=O)N[C@H](C(=O)N1CCC[C@H]1CO)C(C)C | inactive | inactive | inactive | inactive
CC1=C(C(=O)O)N2C(=O)[C@@H](NC(=O)C(N)C3=CCC=CC3)[C@H]2SC1 (some centres not stated) | inactive | inactive | inactive | inactive
N[C@@H](Cc1ccc(F)cc1)C(=O)O | inactive | inactive | inactive | inactive
CCCOC(=O)c1c(-c2ccccc2)nc(CC)c(C(=O)SCC)c1CCC | inactive | inactive | inactive | inactive
O=C(O)c1ccccc1Nc1ccccc1 | inactive | inactive | inactive | inactive
CC(N)=O | inactive | inactive | inactive | inactive
c1ccc(CN2CCC3(CCCc4ccccc43)CC2)cc1 | inactive | inactive | inactive | inactive
CC1CCN=C(N)S1 (configuration not stated) | inactive | inactive | inactive | inactive
O=c1cc(O)cc(/C=C/c2ccc(O)c(O)c2)o1 | inactive | inactive |  | inactive
Cc1cc(Cn2cnc3c2C[C@@H](C(=O)O)N(C(=O)C(c2ccccc2)c2ccccc2)C3)ccc1N | inactive | inactive | inactive | inactive
Nc1ncnc2c1ncn2C1CCCC1 | inactive | inactive | inactive | inactive
C=CC1(C)CC(=O)C2(O)C(C)(O1)C(OC(C)=O)C(O)C1C(C)(C)CCC(O)C12C (configuration not stated) | inactive | inactive |  | inactive
NC(=Nc1ccccc1)NC(=O)c1nc(Cl)c(N)nc1N | inactive | inactive |  | 8.2 µM (active)
CC(=O)NNC(=O)N1Cc2ccccc2Oc2ccc(Cl)cc21 | inactive | inactive | inactive | inactive
CC(C)NCC(O)COc1ccc(CC(N)=O)cc1 (configuration not stated) | inactive | inactive | inactive | inactive
CC[C@H](NC(=O)c1c(C)c(-c2ccccc2)nc2ccccc12)c1ccccc1 | inactive | inactive | inactive | inactive
CNCCNS(=O)(=O)c1cccc2cnccc12 | inactive | inactive | inactive | inactive
O=c1cc(-c2ccccc2F)[nH]c2cc3c(cc12)OCO3 | inactive | inactive | inactive | inactive
CN1C2CCC1CC(OC(c1ccccc1)c1ccccc1)C2 (configuration not stated) | inactive | inactive | inactive | inactive
O=c1[nH]c(=S)[nH]c(-c2ccccc2)c1Cc1c(O)ccc2ccccc12 | inactive | inactive |  | inactive
CC1C(=O)N(C)C(=O)c2nc[nH]c21 (configuration not stated) | inactive | inactive | inactive | inactive
CC(N)(C(=O)O)c1ccc(C(=O)O)cc1 (configuration not stated) | inactive | inactive | inactive | inactive
S=C(S)N1CCCC1 | inactive |  | inactive | inactive
N[C@H](C(=O)O)c1cc(O)cc(O)c1 | inactive | inactive | inactive | inactive
CN1CC(O)C(O)C(O)C1CO (configuration not stated) | inactive | inactive | inactive | inactive
Cc1ccc2c(c1)C(N1CCN(C)CC1)=Nc1cccnc1N2 | inactive | inactive | inactive | inactive

Compound | Potency [1] | outcome [2] | Potency [3] | Potency [4]
CCCn1c(=O)c2[nH]c(C3CCCC3)nc2n(CCC)c1=O | inactive | inactive | inactive | inactive
C[C@H](NC(=O)/C(C#N)=C/c1ccc(O)c(O)c1)c1ccccc1 | inactive | inactive |  | inactive
COc1ccccc1N1CCN(CCN(C(=O)c2ccc(F)cc2)c2ccccn2)CC1 | inactive | inactive | inactive | inactive
COc1ccccc1N1CCN(CCCCNC(=O)c2ccc3ccccc3c2)CC1 | inactive | inactive | inactive | inactive
O=c1oc(Cl)c(Cl)c2ccccc12 | inactive |  | inactive | 
C[N+](C)(C)CC=O | inactive | inactive | inactive | inactive
CO/N=C(\C(=O)N[C@@H]1C(=O)N2C(C(=O)O)=C(CSc3nc(=O)c(O)nn3C)CSC12)c1csc(N)n1 (some centres not stated) | inactive | inactive | inactive | inactive
c1ccc(C(NCc2cccnc2)(c2ccccc2)c2ccccc2)cc1 | inactive |  | inactive | 
N#CC(=C(\N)Sc1ccccc1N)/C(C#N)=C(/N)Sc1ccccc1N | inactive | inactive |  | inactive
CC(=O)O[C@H]1CC2(C)[C@@H](C[C@@H](O)[C@H]3[C@@]4(C)CC[C@@H](O)[C@@H](C)[C@@H]4CC[C@@]32C)C1=C(CCC=C(C)C)C(=O)O (some centres not stated) | inactive | inactive | inactive | inactive
COc1cc(/C=C(\C#N)C(=O)Nc2nnc(C(F)(F)F)s2)ccc1OCc1ccc(C(F)(F)F)cc1C(F)(F)F | inactive | inactive |  | inactive
C[C@H](O)C(=O)C1=Nc2c(nc(N)[nH]c2=O)NC1 | inactive | inactive | inactive | inactive
CCCCOC(=O)NS(=O)(=O)c1sc(CC(C)C)cc1-c1ccc(Cn2c(CC)nc3c(C)cc(C)nc32)cc1 | inactive | inactive |  | inactive
COc1ccc2c(c1)c(CC(=O)O)c(C)n2C(=O)c1ccccc1 | inactive | inactive |  | inactive
COC(=O)[C@H](NC(=O)c1cc(-c2ccccc2)nc2ccccc12)c1ccccc1 | inactive | inactive |  | inactive
NC(=O)CNCCC(c1ccccc1)c1ccccc1 |  | inactive | inactive | inactive
NC1(C(=O)O)CCCCC1 |  | inactive | inactive | 
CCCCS(=N)(=O)CC[C@H](N)C(=O)O (some centres not stated) |  | inactive | inactive | inactive
O=c1[nH]c(=O)c2nc3ccccc3nc2[nH]1 |  | inactive | inactive | 
CC(C)(C)NCC(O)COc1cccc2[nH]c(=O)[nH]c12 (configuration not stated) |  | inactive | inactive | inactive
CCN(CC)CCOC(=O)c1cc(Cl)c(N)cc1OC |  | inactive | inactive | inactive
O=c1cc(-c2ccccc2)[nH]c2nc(Cl)ccc12 |  | inactive | inactive | inactive
CC[N+](CC)(CC)CC(=O)Nc1c(C)cccc1C |  | inactive | inactive | inactive
COc1ccc(-c2ccc(N)[n+](CCCC(=O)O)n2)cc1 |  | inactive | inactive | inactive
CCCN(CCc1ccccc1)C1CCc2c(O)cccc2C1 (configuration not stated) |  | inactive | inactive | inactive
CC(=O)[C@H]1CCC2C3CC=C4C[C@@H](OS(=O)(=O)O)CC[C@]4(C)C3CC[C@@]21C (some centres not stated) |  | inactive | inactive | inactive
